GC-B act – GC-B (human) receptor activation. AID 1920062. HEK293-GC-B cells, CNP EC30, cGMP TR-FRET; 0% at EC30 CNP, 100% saturating CNP. activation, % at 10 µM. 370,000 compounds, 0.11% hits. P20594;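 active = activation at 10 µM reaching about 35% in either raw or pattern-adjusted values, limit read from the data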
ADAM17 inh – ADAM17 inhibition, QFRET primary screen | P78536 | recombinant ADAM17, EDANS/DABCYL FRET peptide cleavage | inhibition, % at 6.95 µM | 370,000 compounds, 0.83% hits | AID 720648;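 active = inhibition above the mean of compounds lying between control limits plus 3 SD, set per campaign, cut at about 8.5% in these data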;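 note: 0% = DMSO-only wells as the low control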
ADAM10 inh – inhibits human ADAM10; 370,000 compounds, 0.62% hits; inhibition, % at 7 µM; recombinant ADAM10, EDANS/DABCYL FRET peptide cleavage, 3 h; O14672; AID 720582;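 active = inhibition above a per-campaign cutoff equal to the mean of compounds falling between control-based bounds plus 3 SD, cut at about 20% in these data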;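 note: 0% = DMSO wells while the 100% control is not disclosed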
NPR1 activator – GC-A (human) enzyme activation. HEK293 GC-A cells, cGMP TR-FRET, EC30 ANP; 0% at EC30 ANP, 100% saturating ANP. activation, % at 10 µM. 370,000 compounds, 0.14% hits; in the data active = activation above about 40%
ADAM10 ctr – counter-screen for ADAM17 exosite inhibitors: inhibitors of human ADAM10. recombinant ADAM10, EDANS/DABCYL FRET peptide cleavage, 3 h. shares compounds with ADAM17 inh. 2,900 compounds, 47% hits. inhibition, % at 6.95 µM;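 active = mean inhibition over the triplicate runs exceeds the activity threshold set in the earlier primary screen, cut at about 20% in these data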;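 note: 0% = DMSO wells and 100% = marimastat wells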
ADAM17 confirm – human ADAM17 inhibition, confirmation; shares compounds with ADAM17 inh; recombinant ADAM17, EDANS/DABCYL QFRET peptide cleavage; inhibition, % at 6.95 µM; 2,900 compounds, 65% hits; AID 743257;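 active = mean inhibition across replicates above the hit cutoff set in the primary screen, cut at about 8.5% in these data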;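 note: 0% = DMSO wells and 100% = marimastat wells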
* = called active by the depositor; nt = not tested or not shown. An excerpt weighted towards active compounds, which were near 1.3% of everything screened.

SMILES	GC-B act	ADAM17 inh	ADAM10 inh	NPR1 activator	ADAM10 ctr	ADAM17 confirm
CC1(C(=O)NS(=O)(=O)c2cccc(Cl)c2)CCN1C(=O)Cc1ccc(-c2ccccc2)cc1 (centres undefined)	-1.7	9.0*	3.0	6.9	7.8	5.5
CC1(O)N(Cc2ccccc2)C(=O)OC12CCCCC2 (centres undefined)	5.2	9.1*	7.3	-1.0	11.9	13.9*
O=C(N/N=C/c1cccnc1)c1ccc([N+](=O)[O-])cc1	-13.1	8.9*	13.9	-11.5	11.7	9.0*
CCOC(=O)Cc1csc(NC(=O)c2cc(C)c(C)s2)n1	-0.7	10.7*	-9.8	-7.6	5.2	8.9*
O=C(CC1Sc2ccccc2NC1=O)OCC(=O)N1CCc2ccccc21 (centres undefined)	-2.4	9.2*	-2.0	0.2	8.2	8.4
CCN(CC1CCCO1)C(=O)c1cc(COc2ccccc2SC)on1 (centres undefined)	1.2	-3.2	2.5	1.4	nt	nt
C/C=C/C(=O)OCC(=O)Nc1nc2ccc(C)cc2s1	2.6	9.3*	16.2	-8.3	-11.2	-1.9
Cc1ccc(NC(=S)NC(=O)c2c(-c3ccccc3Cl)noc2C)cc1	-1.6	10.0*	11.2	1.8	26.3*	14.1*
COc1ccc2[nH]c(=O)c(CN(C(=O)c3cccnc3)c3ccc(C)c(C)c3)cc2c1	-6.2	-60.7	-182.6	22.7	nt	nt
COc1ccccc1NS(=O)(=O)c1cc(NC(=O)c2cccs2)ccc1N1CCCC1	-8.3	10.2*	19.6	5.9	-36.2	4.0
O=C(Nc1nnc([C@@H]2C[C@H](O)[C@@H](CO)O2)s1)Nc1ccc(F)cc1F	-2.2	10.3*	4.7	0.7	2.1	2.4
N/C(=N\OC(=O)c1cc(Cl)ccc1Cl)c1ccncc1	-1.0	1.5	3.8	-3.5	nt	nt
COc1ccc(C(=O)Nc2ccc(S(=O)(=O)N3CCc4ccccc43)cc2)cc1	-5.9	9.2*	19.5	-9.5	21.5*	14.8*
COc1ccc(N2CCN(C(=O)CCC(=O)N3CCOc4ccc(Cl)cc43)CC2)cc1	-10.6	11.3*	10.8	-4.1	29.0*	8.0
CC(=O)c1ccc(S(=O)(=O)N2CCC(C(=O)Nc3ncc(C)s3)CC2)cc1	0.9	-1.0	-8.3	-6.8	nt	nt
CC1Cc2nc(SCC(=O)NCc3ccccc3)n(Cc3ccccc3)c(=O)c2S1 (centres undefined)	11.8	1.8	0.9	0.5	nt	nt
CC(C)(C)c1ccc(-c2nc(NCc3cccnc3)c3ccccc3n2)cc1	-7.4	12.5*	13.2	-2.1	18.4	12.2*
O=C(Nc1ccccc1)c1ccc(CN2CCc3ccccc3C2)cc1	-4.2	-0.9	-2.6	-3.8	nt	nt
COc1ccc([C@H]2CC(=O)C=C(c3ccc(F)cc3OCc3ccccc3)C2)cc1	17.6	-1.9	3.3	12.7	nt	nt
O=C(Nc1ccc(Cl)cc1Cl)OC1CCC12CCC(c1ccccc1)CC2 (centres undefined)	-6.3	-1.2	1.4	-2.4	nt	nt
Cc1ccc2c(c1)-c1c(cnn1CC(=O)NCCc1ccc(Cl)cc1)CO2	-9.3	-2.1	-3.3	-12.7	nt	nt
CCn1c(-c2ccccc2Cl)nn(CC(=O)Nc2cc(Cl)ccc2Cl)c1=S	-8.6	11.5*	6.5	-6.6	5.0	5.1
Cc1ccc(S(=O)(=O)N2C[C@H]3C(=O)C[C@@H](c4cccc(C)c4)N(S(=O)(=O)c4ccc(C)cc4)[C@H]3C[C@H]2c2ccccc2)cc1	-2.5	8.9*	4.3	5.1	10.2	7.3
NS(=O)(=O)c1ccc(NCc2ccccc2OCc2ccc(F)cc2)cc1	4.5	4.4	10.0	-0.9	nt	nt
